Bioassay records: PubChem BioAssay, National Center for Advancing Translational Sciences (NCATS)
This is one part of a sample in which hits are shown more often than they occur.
ALOX12 inh – inhibitors of human 12S-lipoxygenase ALOX12 | P18054 | purified 12hLO, xylenol orange hydroperoxide absorbance | Potency, µM (doses to about 108 µM), for the others: top-dose activity change, negative = inhibition, usual class: inhibitors | 580,000 tested, 1.1% active | AID 1671190; also: potency is read from the fitted curve at half-maximal effect
Target sequence (P18054 whole entry, looked up): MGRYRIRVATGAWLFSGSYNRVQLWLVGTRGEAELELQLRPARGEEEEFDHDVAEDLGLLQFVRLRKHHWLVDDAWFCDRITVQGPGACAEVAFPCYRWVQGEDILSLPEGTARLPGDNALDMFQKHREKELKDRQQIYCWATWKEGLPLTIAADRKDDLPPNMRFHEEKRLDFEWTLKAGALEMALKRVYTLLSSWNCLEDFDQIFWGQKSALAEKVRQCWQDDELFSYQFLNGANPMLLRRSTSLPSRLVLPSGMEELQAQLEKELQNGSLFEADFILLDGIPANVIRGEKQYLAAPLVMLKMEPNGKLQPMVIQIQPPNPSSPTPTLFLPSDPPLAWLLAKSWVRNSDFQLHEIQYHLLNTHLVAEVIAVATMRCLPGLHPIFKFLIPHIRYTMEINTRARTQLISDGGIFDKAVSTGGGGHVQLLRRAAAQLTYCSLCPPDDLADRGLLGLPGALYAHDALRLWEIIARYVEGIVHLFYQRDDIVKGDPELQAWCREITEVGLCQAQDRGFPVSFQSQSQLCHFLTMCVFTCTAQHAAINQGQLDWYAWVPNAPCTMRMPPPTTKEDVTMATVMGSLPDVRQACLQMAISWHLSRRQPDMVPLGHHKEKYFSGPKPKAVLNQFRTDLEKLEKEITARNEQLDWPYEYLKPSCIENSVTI
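Purified human 12hLO (150 nM final) in 25 mM Hepes, 0.01% Triton X-100, pH 7.0 was preincubated 15 min at room temperature with compound. Then 40 uM arachidonic acid was added, 30 min. Hydroperoxide was read by Fe-XO absorbance ratio 573/405 nm.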
TDP1 cell noCPT – qHTS for Inhibitors of human tyrosyl-DNA phosphodiesterase 1 (TDP1): qHTS in cells in absence of CPT; DT40 Tdp1-/- hTDP1 cells, no CPT, ATP luminescence, 48 h; Potency, µM (series often up to 46.2 µM), for inactives: at the top dose activity change, negative = growth inhibition, most hits filed as inhibitors; 420,000 tested, 15% active; AID 686978, 2013; also: potency is read from the fitted curve at half-maximal effect; nearly all actives have a fitted effect of over 55% in size
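Camptothecin absent (DMSO only). Human TDP1-complemented DT40 knockout cells, 400 cells/well, 37 °C for minimum 48 hr; ATP measured via CellTiter-Glo, 30 min dark incubation, luminescence.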
HT1080-NT tox – kills 2HG-producing HT-1080-NT fibrosarcoma cells; HT-1080-NT fibrosarcoma viability, CellTiter-Glo ATP luminescence, 48 h; Potency, µM (series often up to 46.1 µM), without a hit: at the highest dose activity, negative = less viability, hits mostly cytotoxic; AID 686970; 360,000 tested, 1.6% active;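 also: NT is the 2HG producing partner of a matched IDH1 knockdown line; potency is read from the fitted curve at half-maximal effect; 0% = DMSO-treated cells and -100% = media-only wells without cells; nearly all actives have a fitted effect of over 55% in size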
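Fibrosarcoma NT cells, 750 per well in 5% FBS RPMI, were exposed to compound for 48 hours. Viability: CellTiter-Glo luminescence.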
HT1080 IDH1KD tx – toxicity to HT-1080 IDH1 knockdown cells (counter line); HT-1080 IDH1 knockdown viability, ATP luminescence, 48 h; Potency, µM (highest dose often 46.1 µM), for inactives: top-dose activity, negative = toxicity, hits mostly cytotoxic; 360,000 tested, 2% active;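 also: potency is read from the fitted curve at half-maximal effect; 0% = DMSO wells and -100% = cell-free medium wells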
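Using the IDH1-knockdown HT-1080 line run in the same batch and compound series as the NT line, viability after 48 h at 37 °C was determined by CellTiter-Glo luminescence and expressed as % activity.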
IL1B secr inh – inhibitors of inflammasome signaling (IL-1 beta secretion); 360,000 tested, 4.7% active; activity change, % at 57.5 µM; THP-1 LPS/ATP IL-1B secretion, AlphaLISA, 16 h; active compounds read low; in the data active = activity change below about -50%; inconclusive = mostly about -30% to -49%
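Secreted IL-1B measured by AlphaLISA bead assay after 16 h compound exposure of THP-1 cells; compounds (final up to 57.5 uM) added 1 h before LPS (250 ng/mL) and ATP (1.25 mM) stimulation; lower signal means less secretion.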
DT40 TDP1 CPT – DT40-hTDP1 cell growth loss with CPT | chicken DT40 Tdp1-/-;hTDP1 cells + 20 nM CPT, ATP luminescence, 48 h | Potency, µM (series often up to 46.2 µM), for inactives: top-dose activity change, negative = growth inhibition, hits mostly inhibitors | 420,000 tested, 12% active; also: potency is read from the fitted curve at half-maximal effect; nearly all actives have a fitted effect of over 55% in size
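Chicken DT40 Tdp1-/- cells complemented with human TDP1, 400 cells/well, exposed to compounds plus 20 nM camptothecin for at least 48 h at 37 C; viability read as ATP content by CellTiter-Glo luminescence.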
Numbers without * were called inactive; ? = inconclusive; · = no result shown; [ ] = another dose, or the depositor's remark. Unless noted, calls follow the shape of the dose curve; as a rule, active = well fitted curve in the direction sought with a large enough effect; inconclusive = small, poorly fitted or top-dose-only effect, or another doubt; inactive = no such curve, though single readings can be large; an effect the other way counts as inactive or inconclusive. Unless noted, % is scaled to controls: 0 for no effect and ±100 for the full control effect.

SMILES	ALOX12 inh	TDP1 cell noCPT	HT1080-NT tox	HT1080 IDH1KD tx	IL1B secr inh	DT40 TDP1 CPT
Cc1ccc([C@H]2C[C@@H](O)[C@@H](O)[C@@H]2NC(=O)C2CC2)cc1	65.0%[176 µM]	·	·	·	·	·
Cc1ccccc1CNC(=O)c1ccc(Cn2c(SCc3cccc(F)c3)nc3cccnc32)cc1	-16.5%	14.6µM*	·	·	·	14.6µM*
COc1ccc(Cn2c(SCc3ccc(C)cc3)nc3cc(OC)c(OC)cc3c2=N)cc1Cl	-19.2%	2.31µM*	20.6µM*	23.1µM*	-121.4*	4.11µM*
CC(C)(CNC(=O)c1cc([N+](=O)[O-])ccc1N1CCC(Cc2ccccc2)CC1)N1CCOCC1	199.0%	?	-16.5%	-20.2%	-56.6*	?
Cn1nc(C(=O)NC(Cc2ccc(O)cc2)C(=O)O)c2ccccc2c1=O (centres undefined)	-10.4%	·	·	·	·	·
CCOc1cc(=O)n2c(c1C(=O)N(CC)Cc1ccncc1)CCCCC2	58.3%	·	·	·	·	·
C=CCn1c(C)cc(C(=O)COc2ccc(C)nc2[N+](=O)[O-])c1C	2.5%	20.6µM*	?	?	11.8	?
Cc1cccc(-n2nnnc2S(C)(=O)=O)c1	-5.3%	0.731µM*	·	·	·	1.16µM*
CCOC(=O)N1CCN(Cc2nc3cc(NC(=O)CC(C)C)ccc3n2CC)CC1	-48.7%	9.2µM*	-28.9%	?	-16.7	14.6µM*
CCOC(=O)C1(CC2CCCCO2)CCN(Cc2cn[nH]c2-c2cccc(F)c2)CC1 (centres undefined)	2.3%	10.3µM*	1.4%	-0.7%	21.8	16.4µM*
O=C1c2c(nc(COc3cccc(C(F)(F)F)c3)n2Cc2ccccc2)NCCN1CC1CC1	49.4%	·	·	·	·	·
Cc1nc(N)c(Cc2ccc(Cl)cc2Cl)c(N)n1	-5.5%	8.2µM*	-19.2%	-0.7%	1.7	11.6µM*
CSCCC(NS(=O)(=O)c1ccc(Cl)cc1)C(=O)OCC(=O)c1c(C)[nH]c2ccccc12 (centres undefined)	?	14.6µM*	-13.1%	-24.8%	-85.8*	?
COc1cc(OC)c(OC)cc1CNC(=O)c1cc(Br)ccc1O	-51.0%	·	·	·	·	·
CCCNC(=O)c1ccc(S(=O)(=O)c2ccc(OC)cc2)c([N+](=O)[O-])c1	-22.4%	4.11µM*	?	?	-92.4*	5.17µM*
NC(=O)c1c(-c2ccccc2)oc2ccc(O)cc12	22.7%	-13.6%	-5.2%	6.1%	0.0	-22.7%
CC(=O)Nc1cccc(C(=O)Nc2ccccc2N2CCOCC2)c1	-17.6%	25.9µM*	?	?	13.0	?
O=C(NCCc1nc2ccccc2n1Cc1ccc(F)cc1)c1ccco1	-12.6%	?	·	·	·	-10.4%
COc1ccc(CNC(=O)C[C@@H]2C[C@H]3O[C@H](CNCc4ccccc4Cl)[C@@H](O)[C@H]3O2)cc1	-19.6%	·	·	·	·	·
Cc1ccc(C2=NC3(CCN(C(=O)COc4ccccc4)CC3)ON2)cc1	36.0%	·	·	·	·	·
CC(=O)Nc1ccc(-c2ccnc3c2CC(C)(C(=O)Nc2cccc(OC(F)(F)F)c2)O3)cc1 (centres undefined)	?	16.4µM*	25.9µM*	?	-16.5	?
COc1ccc(CCN2C(=O)N(c3cccc(C)c3)C(=O)C2CC(=O)Nc2ccccc2)cc1OC (centres undefined)	?	?	·	·	·	23.1µM*
CN(C)/C=N/C1=C(C#N)C(c2cccs2)c2ccc3ccccc3c2O1 (centres undefined)	?	4.11µM*	7.31µM*	7.31µM*	85.5	4.11µM*
Cc1cc(NC(=O)CSc2nnc(-c3ccccc3)c(-c3ccccc3)n2)no1	50.8%	5.17µM*	2.91µM*	5.17µM*	-3.0	3.66µM*
CC(C)CC(=O)/C=C/n1c(=S)oc2ccccc21	9.8%	2.31µM*	-10.7%	?	-106.0*	3.26µM*
COc1ccc(-c2csc(/C(C#N)=C\c3ccc(O)c([N+](=O)[O-])c3)n2)cc1OC	-15.8%	?	1.4%	?	10.7	?
